# Experimental data as given in PubChem BioAssay AID743088 (The Scripps Research Institute Molecular Screening Center, 2013).
# Values without a mark were called inactive.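 The calls were made as follows: active = binding inhibited by at least 50%, or stimulated by at least 50%, shown as inhibition of -50% or lower; inactive = the rest.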
# Test system: Imidazoline I2 Central
# Assay: radioligand displacement at 30 receptors – biochemical, Panlabs HitProfilingScreen, selectivity assay for AVPR1a antagonist project, profiling panel (AID 743088)
# Conditions: 30 targets, at 10 µM, active compounds read high
smiles,measurement,value
O=C(C1CCN(c2ccc(Cl)cn2)CC1)N(CC1CC1)c1ccc(Cl)cc1,inhibition of binding,27%
